# Screening results from PubChem BioAssay.
# TDP1 cell noCPT: qHTS for Inhibitors of human tyrosyl-DNA phosphodiesterase 1 (TDP1): qHTS in cells in absence of CPT; DT40 Tdp1-/- hTDP1 cells, no CPT, ATP luminescence, 48 h; Potency, µM (highest dose often 46.2 µM), without a hit: top-dose activity change, negative = growth inhibition, actives largely listed as inhibitors; 15% of 420,000 active; note: nearly all actives have a fitted effect of over 55% in size
#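 Cells were dispensed at 400 per well, compounds added by pin tool, plates incubated ≥48 hr at 37 °C, then CellTiter-Glo added for 30 min at room temperature before luminescence reading. Line: DT40 Tdp1-/- complemented with hTDP1; camptothecin omitted.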
# VP16 counter: counter-screen for ROR gamma inhibitors: Gal4-VP16 reporter | Potency, µM (series often up to 53.6 µM), for inactives: at the top dose activity, negative = inhibition, usual class: inhibitors | Drosophila S2 Gal4-VP16 UAS-luciferase, luminescence, 20 h | AID 2546 | 3.5% of 310,000 active;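 note: Gal4-VP16 expression switched on by copper sulfate through the metallothionein promoter; nearly all actives have a fitted effect of over 50% in size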
# TDP1 block: inhibitors of human tyrosyl-DNA phosphodiesterase TDP1. Q9NUW8. recombinant TDP1, AlphaScreen DNA substrate cleavage. Potency, µM (highest dose often 130 µM), for inactives: at the highest dose activity change, negative = inhibition, most hits filed as inhibitors. 0.28% of 350,000 active. AID 485290; note: nearly all actives have a fitted effect of over 40% in size
# Target sequence (Q9NUW8 whole entry, looked up): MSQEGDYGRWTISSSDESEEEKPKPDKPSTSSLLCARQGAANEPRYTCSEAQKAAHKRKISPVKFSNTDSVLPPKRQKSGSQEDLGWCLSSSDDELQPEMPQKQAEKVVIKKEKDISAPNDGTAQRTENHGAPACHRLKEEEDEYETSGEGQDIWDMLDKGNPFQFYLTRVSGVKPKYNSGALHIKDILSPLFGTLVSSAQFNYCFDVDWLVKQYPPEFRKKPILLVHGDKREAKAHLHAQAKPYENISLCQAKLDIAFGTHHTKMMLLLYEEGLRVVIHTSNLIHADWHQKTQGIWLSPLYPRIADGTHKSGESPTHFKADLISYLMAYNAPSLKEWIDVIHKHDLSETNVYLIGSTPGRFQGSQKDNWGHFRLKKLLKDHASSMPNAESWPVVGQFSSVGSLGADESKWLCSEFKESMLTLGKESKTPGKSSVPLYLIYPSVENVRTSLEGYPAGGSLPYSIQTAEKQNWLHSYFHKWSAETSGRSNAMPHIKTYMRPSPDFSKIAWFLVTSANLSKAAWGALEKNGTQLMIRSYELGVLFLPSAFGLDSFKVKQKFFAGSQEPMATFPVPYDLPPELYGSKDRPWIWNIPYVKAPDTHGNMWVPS
#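 Enzyme-compound mixtures sat 15 min at room temperature, followed by a 5 min reaction with 15 nM final substrate and 10 min with AlphaScreen beads. Recombinant human Tdp1 was used at 1 nM final.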
# RORg inh: blocks mouse ROR gamma transcriptional activity; P51450; Drosophila S2 Gal4-RORgamma UAS-luciferase reporter, 20 h; Potency, µM (top dose mostly 53.6 µM), without a hit: at the highest dose activity change, negative = inhibition, actives largely listed as inhibitors; 5.4% of 310,000 active; AID 2551; note: nearly all actives have a fitted effect of over 60% in size
#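 In this cell-based reporter format, copper sulfate (700 uM final) drives Gal4–ROR gamma fusion expression from a metallothionein promoter in Drosophila Schneider cells; compounds preincubated 1 hr, reporter read after 20 hr at ambient temperature.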
# TDP1 cell CPT: growth inhibition of DT40 Tdp1-/-;hTDP1 cells with camptothecin (screen for TDP1 inhibitors); chicken DT40 Tdp1-/-;hTDP1 cells + 20 nM CPT, ATP luminescence, 48 h; Potency, µM (titrated, usually from 46.2 µM), without a hit: top-dose activity change, negative = growth inhibition, usual class: inhibitors; 12% of 420,000 active; AID 686979; note: nearly all actives have a fitted effect of over 55% in size
#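 Cell growth measured by CellTiter-Glo luminescence after a minimum 48 h, 37 C compound exposure with 20 nM CPT in Tdp1-knockout DT40 cells stably expressing hTDP1, seeded 400/well; qHTS titration format.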
# Numbers without * were called inactive; ? = inconclusive; . = no result given; [ ] = another dose, or the depositor's remark. Sampled rows, rich in hits. Any-hit rate of the full collection: about 19%. Calls come from the whole dose curve; as a rule, active = well fitted curve in the direction sought with a large enough effect; inconclusive = small, poorly fitted or top-dose-only effect, or another doubt; inactive = no such curve, though single readings can be large; an effect the other way counts as inactive or inconclusive. % is set by controls: 0 for no effect and ±100 for the full control effect; potency is the fitted concentration of half-maximal effect.
SMILES,TDP1 cell noCPT,VP16 counter,TDP1 block,RORg inh,TDP1 cell CPT
CCN(C(=O)CSc1nnc(-c2ccc(OC)cc2)n1N)c1c(N)n(Cc2ccccc2)c(=O)[nH]c1=O,22%,.,.,.,-4%
Cc1ccc(C(=O)CC2C(=O)N(c3ccccc3)C(=S)N2c2ccccc2)cc1 (stereo unspecified),?,?,-5%,?,?
COc1cccc(C2c3[nH]c4ccccc4c3C[C@H]3C(=O)N(c4ccccc4C(=O)NCCCN4CCOCC4)C(=O)N23)c1 (stereo partly specified),13µM*,?,.,9%,12µM*
CC(C)c1ccc(NC(=O)Cn2c(=O)n(CC3CCC(C(=O)NCCc4ccccc4)CC3)c(=O)c3ccccc32)cc1 (stereo unspecified),15µM*,.,5%,.,16µM*
COc1ccc(N(CC(=O)NCCSc2ccccn2)S(=O)(=O)c2ccc(C)cc2)cc1OC,?,6%,11%,4%,?
Cc1ccccc1-c1cc(C(=O)NCc2ccc(OC(F)(F)F)cc2)n(CC2CC(c3cccnc3)=NO2)n1 (stereo unspecified),?,.,1%,.,?
O=C1CSC(=S)N1/N=C/c1c(F)cccc1F,-9%,-11%,1%[0.0935 µM],-36%,?
Cc1ccc(S(=O)(=O)Nc2ccc(S(=O)(=O)N3CCOCC3)cc2)cc1,-3%,.,.,.,-8%
C/C=C(/C)C(=O)O[C@@H]1c2cc3c(c(OC)c2-c2c(cc(OC)c(OC)c2OC)[C@@H](OC(C)=O)[C@@H](C)[C@H]1C)OCO3,16µM*,0%,-2%,27%,18µM*
COc1ccc(-c2nc3c4ccccc4ccn3c2CN2CCCCC2)cc1,?,-13%,5%,7.9µM*,?
CCc1nnc(NC(=O)CSc2nnc(COc3ccccc3)n2-c2ccc(C)cc2)s1,-26%,3%,7%,3%,?
COc1ccc(C(=O)COC(=O)c2cc(-c3cccs3)nc3ccccc23)cc1,?,.,.,.,-32%
O=C1/C(=C\c2ccc([N+](=O)[O-])cc2)CCc2ccccc21,?,?,5%,-15%,-30%
O=C(c1ccncc1)N1CCC2(CC1)CCN(c1ccc(-c3ccccc3)cc1)CC2,?,-30%,.,-15%,6.5µM*
O=C(Nc1cc(Cl)ccc1Cl)c1cc(S(=O)(=O)N2CCc3ccccc3C2)ccc1F,-29%,.,3%,.,-22%
Cc1ccn2c(Nc3ccccc3C)c(-c3ccncc3)nc2c1,15µM*,1%,-4%[12.3 µM],-20%,16µM*
CCC1CCCCN1Cc1c(O)ccc2c(=O)c(-c3ccccc3)coc12 (stereo unspecified),10µM*,-8%,.,-9%,7.3µM*
Nc1ccc(-c2nc3ccccc3[nH]2)cc1,-20%,-9%,1%,-29%,-5%
COC(=O)c1c(NC(=O)/C=C/C(=O)O)sc(C)c1-c1ccc(C)c(C)c1,?,-5%,3%,4.5µM*,?
COc1ccccc1NS(=O)(=O)c1cccc(C(=O)N/N=C/c2ccc3c(c2)OCCO3)c1,-19%,-5%,7%,-7%,-5%
CCOC(=O)c1cnc2c(OC)cccc2c1Oc1ccccc1,-8%,-5%,.,-5%,0%
CCc1noc(C)c1C(=O)NCCN1C(=O)S/C(=C\c2ccc(OC)cc2)C1=O,16µM*,.,6%,.,23µM*
COc1ccc(NC(=O)c2ccc(Br)o2)c([N+](=O)[O-])c1,-22%,2%,6%,10%,-14%
CCCCNc1c(-c2ccc(OC)c(SC3CCCCC3)c2)nc2cc(C)ccn12,15µM*,.,6%,.,21µM*
COc1ccc([N+](=O)[O-])cc1NC(=O)C1CCCN1S(=O)(=O)c1cccs1 (stereo unspecified),?,.,1%,.,-1%
SMILES,TDP1 cell noCPT,VP16 counter,TDP1 block,RORg inh,TDP1 cell CPT
Cc1cc2c(cc1C)-c1nnnn1C(N1CCCCC1)C(=O)N2 (stereo unspecified),9.2µM*,.,.,.,15µM*
CC1C(c2ccccc2)OCCN1C(=S)NC(=O)c1ccccc1 (stereo unspecified),5%,.,.,.,-20%
Cc1nnc(SCC(=O)c2cc(C)n(-c3ccc4c(c3)OCO4)c2C)s1,23µM*,?,4%,?,26µM*
CC1CN(CCCCN2C(=O)c3ccccc3C2=O)CC(C)O1 (stereo unspecified),23%,-13%,.,-5%,-11%
CC(C)n1c(O)c(N=NC(=O)Cn2ccc(C(F)(F)F)n2)c2ccccc21,8.2µM*,-9%,-1%,-4%,?
COc1ccccc1N1CCN(CCCCOc2cccc3ccccc23)CC1,9.2µM*,0%,11%,15%,18µM*
CCC1CN(C(=O)Nc2cccc(OC)c2)c2ccccc2O1 (stereo unspecified),23µM*,.,4%,.,?
COc1cccc(N2CCN(C(=O)Cn3ncc4c5ccccc5n(C)c4c3=O)CC2)c1,-17%,.,0%,.,-5%
CCOC(=O)C(CC)/C(C)=N\NC(=O)c1ccccc1O (stereo unspecified),23µM*,13µM*,-1%,10µM*,16µM*
N#Cc1c(Cl)nc2c(c1C#N)CCCC2,18µM*,3%,.,-23%,6%
COc1ccc(C(CCN2CCOCC2)c2c(OC)cc(OC)c3c(-c4ccccc4)cc(=O)oc23)cc1 (stereo unspecified),8.2µM*,?,5%[56.1 µM],?,6.5µM*
COc1ccc(CCn2c(-c3ccco3)nc3nc4ccccc4nc32)cc1,10µM*,?,9%,4%,16µM*
O=C1CC2(CCN(C(=O)COc3ccc(Cl)cc3)CC2)Oc2ccccc21,18µM*,.,-9%[0.505 µM],.,?
Clc1ccc(OCCOCCN2CCc3ccccc3C2)c(Cl)c1,23µM*,?,-1%,25%,?
CCC(=O)c1ccc(OCC(O)CN(CCc2ccccc2)Cc2ccccc2)cc1 (stereo unspecified),21µM*,?,-4%,-17%,?
COc1ccc(-c2ccc(C#N)c(SCC(=O)Nc3sc4c(c3C#N)CCC4)n2)cc1OC,15µM*,-7%,1%,1%,23µM*
Cc1nn(C)cc1C(=O)/C=C/c1ccc([N+](=O)[O-])cc1,18µM*,?,0%,-25%,?
Cc1ccc(C(=O)Nc2ccccc2[N+](=O)[O-])cc1S(=O)(=O)N1CCOCC1,?,21%,1%,?,4%
COc1ccc([C@H]2[C@H]3C=CC[C@@H](C)[C@@H]3C(=O)N2Cc2ccccc2)cc1Cl,16µM*,7%,-1%,15%,?
c1ccc(-n2ncc3c(NC4CCCCCC4)ncnc32)cc1,?,-6%,.,-6%,?
CC(C)Cn1c(N)c(C(=O)CSc2nnnn2C)c(=O)n(C)c1=O,-29%,-2%,6%,-5%,-17%
COc1ccc(Cl)cc1NC(=O)CSc1c2c(nc3ccccc13)CCC2,16µM*,.,0%,.,21µM*
